Source: PubChem BioAssay AID1835 (Johns Hopkins Ion Channel Center, 2009)
The whole screen tested about 2,400 compounds, of which about 750 (31%) were called active. The list shows a part of the results. Unmarked numbers belong to inactive results.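 How the source made its calls: active means median signal gain over dofetilide-blocked control wells reaching their mean plus 3 SD, so readout 1 at least 0; inactive means the rest.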

These molecules were tested against Voltage-gated inwardly rectifying potassium channel KCNH2 (Homo sapiens) (UniProt Q12809) (assay: hERG protection against dofetilide inhibition, confirmation, cell-based, thallium flux, duplicate retest, dofetilide IC70 (AID 1835)). Settings: hERG cell line, FluxOR thallium flux, dofetilide-blocked; at 10 µM; active compounds read high.
Voltage-gated inwardly rectifying potassium channel KCNH2 (Homo sapiens), sequence (Q12809 whole entry, looked up): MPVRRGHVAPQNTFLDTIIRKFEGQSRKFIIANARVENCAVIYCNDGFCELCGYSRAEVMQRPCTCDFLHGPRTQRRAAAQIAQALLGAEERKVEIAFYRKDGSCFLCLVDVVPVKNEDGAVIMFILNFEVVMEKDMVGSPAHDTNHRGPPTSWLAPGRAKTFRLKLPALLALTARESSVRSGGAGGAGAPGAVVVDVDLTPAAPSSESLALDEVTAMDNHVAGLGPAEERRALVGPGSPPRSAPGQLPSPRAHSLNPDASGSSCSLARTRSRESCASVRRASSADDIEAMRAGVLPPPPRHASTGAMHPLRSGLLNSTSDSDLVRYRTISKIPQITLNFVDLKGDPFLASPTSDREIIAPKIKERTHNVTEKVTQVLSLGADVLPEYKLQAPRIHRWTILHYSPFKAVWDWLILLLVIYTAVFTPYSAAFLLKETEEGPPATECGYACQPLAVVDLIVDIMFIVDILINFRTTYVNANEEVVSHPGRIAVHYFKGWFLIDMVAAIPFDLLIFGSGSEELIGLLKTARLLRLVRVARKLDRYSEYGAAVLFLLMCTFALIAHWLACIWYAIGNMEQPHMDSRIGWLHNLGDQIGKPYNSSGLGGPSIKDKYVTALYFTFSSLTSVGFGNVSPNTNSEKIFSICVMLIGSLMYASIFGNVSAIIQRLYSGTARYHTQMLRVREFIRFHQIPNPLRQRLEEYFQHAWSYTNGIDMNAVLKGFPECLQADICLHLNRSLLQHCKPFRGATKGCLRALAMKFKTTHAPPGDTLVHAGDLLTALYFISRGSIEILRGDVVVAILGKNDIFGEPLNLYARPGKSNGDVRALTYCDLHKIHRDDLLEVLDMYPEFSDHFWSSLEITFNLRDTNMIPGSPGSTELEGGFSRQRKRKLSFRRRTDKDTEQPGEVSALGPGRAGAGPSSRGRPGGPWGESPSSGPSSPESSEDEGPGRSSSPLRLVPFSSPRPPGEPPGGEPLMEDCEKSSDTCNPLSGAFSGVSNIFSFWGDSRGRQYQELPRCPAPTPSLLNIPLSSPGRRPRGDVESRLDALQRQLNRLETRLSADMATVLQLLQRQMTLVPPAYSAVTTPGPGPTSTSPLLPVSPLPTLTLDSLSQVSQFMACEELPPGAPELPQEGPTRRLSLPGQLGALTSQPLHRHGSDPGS

Compound	activity increase over dofetilide control, less the hit threshold
COc1ccccc1-n1cnc2cc(NS(=O)(=O)c3ccc(Br)cc3)ccc21	-24%
COc1cccc(C(=O)/C=C/Nc2ccc(S(=O)(=O)Nc3cnc4ccccc4n3)cc2)c1	-22%
COc1cc(C2c3c(n[nH]c3C)C(=O)N2c2ccc(C)cc2)ccc1O (centres undefined)	-15%
COc1ccccc1C(=O)NNC(=O)C(=O)NC(C)(C)C	21% (active)
Cc1ccc(C(=O)NC(C)c2ccc(C)c(C)c2)s1 (centres undefined)	-6%
Cc1cc(C=O)c2c(c1)C=CC1(Oc3ccccc3C(=O)N1C)O2 (centres undefined)	-29%
CCSC(=S)c1c(C)[nH]n(-c2ccccc2)c1=O	-19%
CCOC(=O)c1c(NS(=O)(=O)Cc2ccccc2)sc2c1CCCC2	69% (active)
CCOC(=O)CSc1nnc(NC(=O)c2ccc3c(c2)OCO3)s1	-22%
CCOC(=O)c1n[nH]n2c1nc(=S)c1ccccc12	46% (active)
O=C(NCC(c1cccs1)N1CCOCC1)c1cc(S(=O)(=O)N2CCOCC2)ccc1F (centres undefined)	-22%
Clc1ccc(Nc2ccc(Cl)nn2)cc1	-6%
CCn1c(O)c(N=NC(=S)NCC2CCCO2)c2ccccc21 (centres undefined)	-1%
Cc1cc(-c2nnc(SCC(=O)Nc3ccc(C(F)(F)F)cc3)n2C)no1	-23%
O=C(NC(=S)Nc1nc(-c2ccccc2)cs1)c1cccs1	17% (active)
Cc1oc(-c2cccs2)nc1CN1CCC(C(=O)N2CCCC2)CC1	-11%
Cc1ccc(-c2nnn(CC(=O)N(CC3CCCO3)C(C(=O)NC3CCCC3)c3ccc(O)cc3)n2)o1 (centres undefined)	-7%
O=C(Nc1ccccc1)OCCCCCOC(=O)Nc1ccccc1	-11%
O=C(CSc1nnc(NC(=O)c2ccc(S(=O)(=O)N3CCOCC3)cc2)s1)Nc1ccccc1C(F)(F)F	-13%
CCOC(=O)c1c(NS(C)(=O)=O)sc2c1CCC(C)C2 (centres undefined)	21% (active)
COc1ccccc1C(=O)NNC(=O)C(=O)NCc1ccccc1	16% (active)
Cc1cc(=O)[nH]c(N/N=C2/CCCC/C2=C\c2ccccc2)n1	-9%
Fc1cccc2sc(Nc3nnc(-c4ccco4)o3)nc12	3% (active)
CC12CCC3(CO)COC(c4ccccc4O1)C2C3 (centres undefined)	-5%
O=c1ccn(Cc2ccc(F)cc2)c2ccnc(C(F)(F)F)c12	-15%
O=C(NC(=S)Nc1ccc(N2CCCCC2)cc1)c1ccco1	45% (active)
COC(=O)c1sccc1NC(=S)N1CC(C)CC(C)C1 (centres undefined)	-15%
CC(C)OC(=O)CSc1nnc(C2CCCCC2)n1N	-15%
CN1C(=O)/C(=N/OC(=O)c2ccccc2)c2ccccc21	3% (active)
